# Measured values from PubChem BioAssay.
# Activity calls are given as the source filed them. Unless noted, the rule behind the calls is not given here.
# Columns and labels:
# [1] = resazurin metabolic signal in HepG2 cells – cell-based, resazurin fluorescence, 24 h, PK04 Diversity Set, profiling panel (AID 1172); conditions: HepG2 viability, higher = more signal
# [2] = budding yeast growth changes without added modifier – OD600, strain BY4716, 24 h, basal condition, primary screen (AID 1173); conditions: S. cerevisiae BY4716 growth, OD600, 24 h; higher = more signal, called active from +8 up or from −8 down
# [3] = viability profiling in MM1S myeloma cells – cell-based, resazurin fluorescence, basal, 24 h, PK04 Diversity Set, profiling panel (AID 1174); conditions: higher = more signal, called active from +8 up or from −8 down;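 note: MM1S multiple myeloma cell line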
# [4] = target: Dihydroorotate dehydrogenase (quinone), mitochondrial (Plasmodium falciparum (isolate 3D7)) (UniProt Q08210); assay: inhibition of P. falciparum DHODH – biochemical, C-terminal His tag, absorbance 600 nm, primary screen (AID 1175); conditions: PfDHODH enzyme, DCIP absorbance 600 nm; higher = more signal, called active from +8 up or from −8 down;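 note: recombinant parasite enzyme with a five histidine tag at its C terminus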
# [5] = inhibition of PAO1 biofilm formation – strain PAO1, LB-PBS medium, absorbance 600 nm, primary screen (AID 1176); conditions: P. aeruginosa PAO1 growth/biofilm, A600, 12 h; higher = more signal
# [6] = growth modulation of vineyard yeast isolate – strain RM11-1a, OD600, basal, 24 h, primary screen (AID 1177);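 note: cultures grown under basal conditions with no added stressor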; conditions: S. cerevisiae RM11-1a growth, OD600, 24 h; higher = more signal, called active from +8 up or from −8 down
# [7] = growth of efflux-deficient E. coli DRC39 – strain DRC39, OD650, 24 h, E. coli filamentation inducers, primary screen (AID 1178);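 note: growth measured as culture turbidity by optical density at 650 nm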; conditions: E. coli DRC39 acrAB, higher = more signal, called active from +8 up or from −8 down
# [8] = growth of efflux-deficient E. coli DRC39 – strain DRC39, OD650, 48 h, E. coli filamentation inducers, primary screen (AID 1179);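 note: screen aims at cell division blockers that make cells filament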; conditions: E. coli DRC39 delta-acrAB growth, higher = more signal, called active from +8 up or from −8 down
# [9] = viability profiling in RPMI8226 myeloma cells – cell-based, resazurin fluorescence, basal, 24 h, PK04 Diversity Set, profiling panel (AID 1180); conditions: higher = more signal;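 note: RPMI8826 multiple myeloma cell line at 5000 cells per well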
# [10] = target: E3 ubiquitin-protein ligase XIAP (Homo sapiens) (UniProt P98170); assay: small molecules binding XIAP protein – biophysical, small-molecule microarray, fluorescence 635 nm, primary screen (AID 1181); conditions: higher = more signal;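 note: score merges 667 nm emission and signal to noise over triplicate slides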
# [11] = test system: XIP peptide (Xip251-270) binding; assay: XIP fragment 251-270 binding compounds – biochemical, small-molecule microarray, fluorescence 635/667 nm, 0.1 µg/mL protein, primary screen (AID 1182); conditions: fluorescent protein binding, 635 nm, higher = more signal, called active from +8 up or from −8 down
# [12] = test system: XIP peptide (Xip251-270); assay: compounds binding XIP fragment 251-270 – biochemical, small-molecule microarray, fluorescence 635/667 nm, 0.5 µg/mL protein, primary screen (AID 1183); conditions: fluorescence 635 nm, higher = more signal
# [13] = blood-stage malaria parasite viability loss – strain 3D7, DAPI fluorescence, 100 nL, primary screen (AID 1184);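 note: parasites grown inside human red blood cells in medium with human serum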; conditions: P. falciparum 3D7 growth, 3 d, higher = more signal
# [14] = target: Homeobox protein Hox-A13 (Mus musculus) (UniProt Q62424); assay: disruptors of Hoxa13 oligonucleotide interaction – biochemical, fluorescence polarization, labeled oligonucleotide, primary screen (AID 1185); conditions: Hoxa13:DNA binding, 15 min, higher = more signal, called active from +8 up or from −8 down
# [15] = blockers of DNA damage checkpoint Chk1 activation – imaging, HeLa, hydroxyurea, phospho-Chk1 antibody, percent positive cells, primary screen (AID 1186); conditions: hydroxyurea-induced phospho-Chk1 immunofluorescence imaging, higher = more signal
# [16] = blockers of DNA damage checkpoint Chk1 activation – imaging, HeLa, hydroxyurea, phospho-Chk1 nuclear intensity, primary screen (AID 1187); conditions: hydroxyurea-induced phospho-Chk1 immunofluorescence imaging, higher = more signal
# Chain of E3 ubiquitin-protein ligase XIAP (Homo sapiens) (P98170 whole entry, looked up, the tested form may be a part): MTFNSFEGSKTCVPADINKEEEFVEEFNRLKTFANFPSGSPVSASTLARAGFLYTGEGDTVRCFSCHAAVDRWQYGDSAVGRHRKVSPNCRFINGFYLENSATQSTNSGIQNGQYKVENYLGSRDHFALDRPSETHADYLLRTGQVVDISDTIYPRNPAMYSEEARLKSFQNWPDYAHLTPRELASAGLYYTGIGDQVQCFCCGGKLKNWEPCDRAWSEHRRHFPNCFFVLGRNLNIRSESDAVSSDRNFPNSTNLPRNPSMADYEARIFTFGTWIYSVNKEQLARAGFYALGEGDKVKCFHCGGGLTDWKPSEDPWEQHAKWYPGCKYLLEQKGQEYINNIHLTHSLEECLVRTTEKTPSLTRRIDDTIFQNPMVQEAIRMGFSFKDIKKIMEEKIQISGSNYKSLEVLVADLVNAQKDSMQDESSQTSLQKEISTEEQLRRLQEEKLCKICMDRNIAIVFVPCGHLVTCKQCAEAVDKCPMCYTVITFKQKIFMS
# Chain of Homeobox protein Hox-A13 (Mus musculus) (Q62424 whole entry, looked up): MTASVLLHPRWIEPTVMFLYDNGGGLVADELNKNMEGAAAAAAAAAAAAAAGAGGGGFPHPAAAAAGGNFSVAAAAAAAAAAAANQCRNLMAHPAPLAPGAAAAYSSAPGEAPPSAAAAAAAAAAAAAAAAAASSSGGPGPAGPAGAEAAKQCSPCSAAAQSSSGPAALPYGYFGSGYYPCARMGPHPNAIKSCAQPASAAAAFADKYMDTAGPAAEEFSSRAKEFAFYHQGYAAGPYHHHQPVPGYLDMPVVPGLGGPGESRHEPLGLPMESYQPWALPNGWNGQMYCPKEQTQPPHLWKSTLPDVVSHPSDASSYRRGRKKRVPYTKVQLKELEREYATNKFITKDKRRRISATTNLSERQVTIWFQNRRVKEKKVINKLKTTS
# Chain of Dihydroorotate dehydrogenase (quinone), mitochondrial (Plasmodium falciparum (isolate 3D7)) (Q08210 whole entry, looked up): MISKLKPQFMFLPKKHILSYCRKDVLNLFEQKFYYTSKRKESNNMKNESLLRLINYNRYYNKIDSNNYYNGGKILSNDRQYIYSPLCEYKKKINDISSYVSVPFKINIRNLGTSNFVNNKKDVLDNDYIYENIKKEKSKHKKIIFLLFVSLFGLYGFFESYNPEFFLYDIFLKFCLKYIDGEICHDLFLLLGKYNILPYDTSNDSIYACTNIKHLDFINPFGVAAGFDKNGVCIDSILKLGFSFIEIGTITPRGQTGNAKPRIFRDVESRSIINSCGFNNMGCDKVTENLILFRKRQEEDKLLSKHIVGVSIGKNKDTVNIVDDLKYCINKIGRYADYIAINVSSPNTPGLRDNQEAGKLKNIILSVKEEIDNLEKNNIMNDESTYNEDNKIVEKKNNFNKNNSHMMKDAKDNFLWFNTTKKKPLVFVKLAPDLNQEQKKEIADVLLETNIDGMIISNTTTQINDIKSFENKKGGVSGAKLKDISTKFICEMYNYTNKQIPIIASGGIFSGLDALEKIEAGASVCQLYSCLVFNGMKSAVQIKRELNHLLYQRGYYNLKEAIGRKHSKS
SMILES,z-score [1],z-score [2],z-score [3],composite z-score [4],z-score [5],z-score [6],z-score [7],z-score [8],z-score [9],composite z-score [10],composite z-score [11],composite z-score [12],z-score [13],z-score [14],z-score [15],z-score [16]
C[N+](C)(C)CCCC[C@@H]1NC(=O)[C@@H]2C[C@H](C(=O)NCCCCCCNC(=O)CS)[C@H](c3ccc(O)cc3)N2C1=O,-0.206,1.4 (inactive),-0.387 (inactive),-0.206 (inactive),-0.282 (inactive),0.144 (inactive),-0.253 (inactive),-0.135 (inactive),-0.437,-0.0911,0.307 (inactive),0.496,0.504,-1.32 (inactive),0.146 (inactive),0.32 (inactive)
CCCCCCc1nc(-c2ccc(-c3ccc(Cl)c(Cl)c3)o2)c(C)c2c1[Si](C(C)C)(C(C)C)OC2,-0.865,-4.18 (inactive),-2.84 (inactive),-2.2 (inactive),0.668 (inactive),-0.721 (inactive),-0.0618 (inactive),-0.616 (inactive),-1.42,-0.113,-0.376 (inactive),0.148,-2.4,-2.13 (inactive),0.394 (inactive),0.251 (inactive)
CC(C)(C)OC(=O)CC[C@]1(C(N)=O)N=C(c2ccc(OCCCO)cc2)O[C@H]1c1ccccc1,-0.49,0.45 (inactive),-0.689 (inactive),-0.0959 (inactive),0.55 (inactive),0.663 (inactive),-0.218 (inactive),-0.585 (inactive),-0.676,0.12,1.25 (inactive),-0.612,0.404,-2.87 (inactive),0.444 (inactive),-0.0163 (inactive)
[N-]=[N+]=Nc1ccccc1C[C@]1(C(=O)N2CCCCC2)COC(c2ccc(OCCCO)cc2)=N1,0.508,-1.44 (inactive),-0.823 (inactive),1.78 (inactive),-0.248 (inactive),0.266 (inactive),1.18 (inactive),0.344 (inactive),0.552,0.054,1.98 (inactive),0.204,-2.29,-6.17 (inactive),0.118 (inactive),-0.232 (inactive)
CCCCC(O)C1C=CC2C(=O)N(C)C(=O)C2N1N1CCCCC1 (stereo not given),-1.12,1.96 (inactive),-1.5 (inactive),1.23 (inactive),0.971 (inactive),1.64 (inactive),-0.83 (inactive),-0.412 (inactive),-1.9,0.547,0.0433 (inactive),0.941,-0.133,-6.77 (inactive),0.492 (inactive),0.154 (inactive)
O=C1OCCC/C=C\[C@H]2OC34C=CCN(c5ccc6ccccc6c5)C(=O)[C@H]3N(CCCCCO)C(=O)[C@@H]4C12 (stereo not given in full),0.0877,-0.801 (inactive),-0.377 (inactive),-0.338 (inactive),-0.649 (inactive),-0.878 (inactive),0.352 (inactive),-0.005 (inactive),0.408,-0.0541,0.0867 (inactive),0.0861,1.73,-4.94 (inactive),0.715 (inactive),-0.0708 (inactive)
C=C(CCCC)/C(=C/C[C@H](OC(C)=O)c1ccccc1OCCO)c1cnc2ccccc2c1,-0.671,-0.468 (inactive),-1.37 (inactive),-5.76 (inactive),0.26 (inactive),1.15 (inactive),-0.709 (inactive),-0.742 (inactive),-0.905,-0.13,2.68 (inactive),0.657,-2.52,-5.13 (inactive),0.444 (inactive),0.328 (inactive)
COC(=O)[C@@]1(Cc2ccc(OC)cc2)[C@H]2c3cc(C(=O)N4CCCC4)n(Cc4nc5ccccc5[nH]4)c3C[C@H]2CN1C(=O)c1ccccc1,0.0719,1.36 (inactive),-1.79 (inactive),0.98 (inactive),-0.222 (inactive),0.736 (inactive),-0.0181 (inactive),-0.104 (inactive),-1.2,0.62,1.01 (inactive),0.636,-1.22,-2.23 (inactive),0.732 (inactive),0.409 (inactive)
COC(=O)[C@]1(CCC(=O)OC(C)(C)C)N=C(c2ccc(OCCCO)cc2)O[C@@H]1c1ccccc1,-0.134,-0.761 (inactive),-0.671 (inactive),-0.134 (inactive),0.438 (inactive),0.504 (inactive),3.37 (inactive),0.648 (inactive),-1.47,0.153,1.87 (inactive),0.761,-2.31,-4.4 (inactive),-0.621 (inactive),-0.545 (inactive)
CCOC(=O)C[C@H]1[C@H](OC(=O)c2ccc(C(=O)c3ccccc3)cc2)[C@@H](NC(=O)Cc2ccc(OC)cc2)c2cc(OCCCO)ccc2N1C(=O)c1ccc2ccccc2n1,-0.0666,-0.337 (inactive),-0.0911 (inactive),0.764 (inactive),0.207 (inactive),0.11 (inactive),-0.572 (inactive),-0.335 (inactive),0.273,0.0801,0.845 (inactive),0.172,-0.129,-1.9 (inactive),0.112 (inactive),-0.189 (inactive)
